Compounds with a hit are over-represented: about 21% of the library has one in this group of screens.
Pf growth 48h: P. falciparum growth inhibition at 48 hours (one generation); Potency, µM (top dose mostly 28.7 µM), usual class: inhibitors; P. falciparum luciferase growth in erythrocytes, 48 h; AID 504832; actives 5.9% (n = 310,000)
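Read-out is firefly luciferase luminescence from an integrated reporter in P. falciparum, so falling signal marks reduced parasite growth. Infected erythrocytes were at 2% hematocrit and 0.1% parasitemia (final) in Albumax-supplemented RPMI 1640.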
CHX counter: counter-screen hit for Shiga toxin inhibitors, cycloheximide; max response, %; cell reporter, cycloheximide protein synthesis inhibition counterscreen; actives 12% (n = 300,000); in the data active = max response mostly above about 13%, no sharp cut-off; inactive = mostly below about 14%; note: read at 38.3 µM for the half of the compounds with a filed dose
Sm TGR inh: inhibitors of Schistosoma mansoni thioredoxin glutathione reductase; Q962Y6; purified TGR, DTNB reduction, TNB absorbance 405 nm; Potency, µM (titrated, usually from 114 µM), usual class: inhibitors; actives 3% (n = 360,000); AID 485364; note: nearly all actives have a fitted effect of over 60% in size
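First, TGR (20 nM dispensed) and NADPH were mixed with compound. Second, a 15 min room-temperature incubation followed. Third, further NADPH and then DTNB were added to start the reaction. Finally, TNB absorbance was monitored kinetically.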
NS1 function inh: influenza NS1 inhibition; Potency, µM (top dose mostly 46.1 µM); actives 0.4% (n = 270,000); calls by dose curve; note: actives are rising curves; nearly all actives have a fitted effect of over 50% in size
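A cell-based growth assay was used: compounds that relieve NS1-induced slow growth of budding yeast raise OD600. Assay medium was yeast nitrogen base with ammonium sulphate and -URA supplement, pH 6.0, with 2% galactose.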
Pf growth 96h: P. falciparum growth inhibition at 96 hours | AID 504834 | P. falciparum luciferase reporter growth, 96 h | Potency, µM (top dose mostly 28.7 µM), hits mostly inhibitors | actives 6.9% (n = 320,000)
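Two-generation exposure (96 h) targets delayed-death phenotype. Reporter parasites carrying integrated firefly luciferase, in red cells at 2% hematocrit and 0.05% parasitemia final, kept at 37 C, 5% CO2; luminescence loss indicates inhibition.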
Shiga toxin inh: inhibitors of Shiga toxin in Vero cells; Vero cells, Shiga toxin protein synthesis inhibition reporter; inhibition, % at 38.7 µM; actives 9.2% (n = 290,000); in the data active = inhibition mostly above about 28%, no sharp cut-off; inactive = mostly below about 43%
Of the large screens only hits and unclear results are named; the others gave an inactive call. Unless noted, calls come from the whole dose curve; as a rule, active = well fitted curve in the direction sought with a large enough effect; inconclusive = small, poorly fitted or top-dose-only effect, or another doubt; inactive = no such curve, though single readings can be large; an effect the other way counts as inactive or inconclusive.

COC(=O)c1c(C)oc(C)c1S(=O)(=O)NCC1CC1	none
COc1ccccc1NC(=O)NCc1ccc2c(c1)OCO2	CHX counter 11, Pf growth 96h 15µM
CNCc1ccccc1OCC(=O)Nc1ccccc1OC	none (no result: Pf growth 48h)
COc1ccc(-n2nc3c(N)n[nH]c3cc2=O)cc1	none (no result: Sm TGR inh)
C/C(=N\NC(=O)C1CC1)c1cccnc1	none
CCOc1ccc(S(=O)(=O)NCC(c2cccs2)S(=O)(=O)c2ccc(C)cc2)cc1 (stereo unspecified)	Sm TGR inh 0.316µM (no result: Pf growth 48h, CHX counter, NS1 function inh, Pf growth 96h, Shiga toxin inh)
Cn1c(=O)c2c(nc(CN3CCN(C(=O)c4ccco4)CC3)n2Cc2ccccc2)n(C)c1=O	Pf growth 48h 10.4µM, Pf growth 96h inconclusive
COc1ccc(S(=O)(=O)N/N=C/c2ccc(OCCN3CCOCC3)c(OC)c2)cc1	CHX counter 20
COc1ccccc1OCc1nc(C#N)c(NCc2ccco2)o1	Sm TGR inh 40µM, Pf growth 96h 12µM
O=C(NC1CCCCC1)C1CCCN1S(=O)(=O)c1ccc(F)cc1 (stereo unspecified)	none
N#Cc1c(N)nc2c(c1N)CC(COc1ccccc1)O2 (stereo unspecified)	CHX counter 37, Shiga toxin inh 52
Cc1cccc(-n2c(Cc3ccccc3)nnc2SCc2ccc([N+](=O)[O-])cc2)c1	Pf growth 48h inconclusive, Pf growth 96h 7.38µM
Cc1nc(CC(=O)Nc2nc(-c3ccccc3)cs2)cs1	CHX counter 28.8, Pf growth 96h inconclusive, Shiga toxin inh 80.3
O=S(=O)(Cc1ncc(C(F)(F)F)cc1Cl)c1ccccc1	CHX counter 45, Shiga toxin inh 51
O=c1c(C(c2nnnn2C2CCCCC2)N2CCCCC2)coc2ccc(Cl)cc12 (stereo unspecified)	Sm TGR inh 28.2µM, Pf growth 96h inconclusive
O=C(CC(=O)c1ccccc1O)c1cccc(F)c1	Pf growth 48h inconclusive, CHX counter 34, Pf growth 96h inconclusive, Shiga toxin inh 56
COc1ccc(-c2cncnc2-c2ccc(OC)cc2O)cc1	Pf growth 48h inconclusive, Pf growth 96h inconclusive
CCOc1ccc(N2CC(C(=O)Nc3cccc(C(=O)NC4CC4)c3)CC2=O)cc1 (stereo unspecified)	Pf growth 48h inconclusive (no result: CHX counter, NS1 function inh, Shiga toxin inh)
COc1ccc(CC(=O)Nc2c3c(nn2C(C)(C)C)CS(=O)(=O)C3)cc1OC	Sm TGR inh 35µM
C/C(=N\NC(=O)C(N)=O)c1ccc(Br)cc1	Pf growth 96h inconclusive
COc1ccccc1-n1c(=S)[nH]c2c(sc(=S)n2-c2ccccc2C)c1=O	none (no result: NS1 function inh)
COc1ccccc1NC(=O)c1cnc2n(c1=O)CCS2	Pf growth 96h inconclusive
CC1CCc2c(sc(N)c2C(N)=O)C1 (stereo unspecified)	none
N#Cc1cccc(-n2c(-c3ccccc3)nnc2-c2ccccc2)c1C#N	Pf growth 48h 5.22µM, CHX counter 19.0 (no result: Pf growth 96h)
CCc1nc2sc3c(N4CCC(C)CC4)ncnc3c2c2c1CCCC2	none (no result: Pf growth 48h, CHX counter, NS1 function inh, Pf growth 96h, Shiga toxin inh)
CC(=O)Nc1cccc(-c2nc3ccccc3o2)c1	CHX counter 28, Shiga toxin inh 40
CCOC(=O)c1cc(CC)sc1N1C(=O)CC(Sc2ccccc2C(=O)O)C1=O (stereo unspecified)	Sm TGR inh 14µM (no result: NS1 function inh)
COC(=O)c1cc2occc2n1Cc1nc(-c2cccc(Cl)c2)oc1C	Pf growth 96h inconclusive
Cc1ccc(C(C(=O)NC(C)(C)C)N(CC2CCCO2)C(=O)CCC(=O)Nc2ccccn2)cc1 (stereo unspecified)	none
CCCc1ccc(C(=O)NNc2cccc(C)c2)cc1	CHX counter 29, Pf growth 96h inconclusive, Shiga toxin inh 46
Cc1occc1-c1nc(-c2ccncc2)no1	CHX counter 34, Shiga toxin inh 80
CCN(CC)CCN(C(=O)c1ccc2ccccc2c1)c1nc2ccc(F)cc2s1	Shiga toxin inh 51.2
COC(=O)c1c(C)[nH]c(C=Nc2ccc(OC)cc2)c1C	none
S=C(Nc1ccc(Cl)cc1)Nc1ccc2c(c1)OCCO2	CHX counter 39, Sm TGR inh inconclusive, Shiga toxin inh 58
COc1ccccc1NC(=O)CC(NCc1ccccc1)C(=O)O (stereo unspecified)	Pf growth 96h 2.6µM
COc1ccc(N(CC(=O)N2CCN(c3ccccc3)CC2)S(=O)(=O)c2c(C)noc2C)cc1	none (no result: Pf growth 48h)
CN(C)C(=O)c1cc(C(=O)c2c(F)cccc2F)c[nH]1	none
O=C(c1ccco1)c1cn(CC(=O)N2CCCc3ccccc32)c2ccccc12	Pf growth 48h inconclusive, CHX counter 24
CS(=O)(=O)c1ccc2c(c1)sc1nc(=O)c(/C=C3/C=CC(=O)C(O)=C3)c(N)n12	CHX counter 19.6, Sm TGR inh 44.7µM, Pf growth 96h inconclusive, Shiga toxin inh 41.1
O=C(NC1CCCCCC1)c1cccs1	Pf growth 48h inconclusive, CHX counter 38, Shiga toxin inh 68
Cc1ccc(NC(=O)C(C)OC(=O)c2ccc(Cl)nc2)cc1S(=O)(=O)N1CCOCC1 (stereo unspecified)	Pf growth 48h inconclusive (no result: CHX counter, NS1 function inh, Shiga toxin inh)
C/C=C1/NN(CCCN2CCN(c3cccc(Cl)c3)CC2)C(=O)N1CCOc1ccccc1	none (no result: Sm TGR inh, NS1 function inh)
COc1cccc(/C=N/Nc2ncnc3c2ncn3Cc2ccccc2)c1O	Pf growth 48h 1.9µM, NS1 function inh inconclusive, Pf growth 96h 2.3µM
CC(C)CN(C(=O)COC(=O)CNC(=O)c1sc2ccccc2c1Cl)C1CCS(=O)(=O)C1 (stereo unspecified)	none (no result: CHX counter, NS1 function inh, Shiga toxin inh)
CCCN(CC(=O)Nc1ccccc1OC)C(=O)c1ccncc1	none
COc1ccc(NC(=O)c2cncn2-c2ccccc2)cc1	none
Cc1cc2n(n1)C(c1ccccc1)CC(c1ccc(Br)cc1)=N2 (stereo unspecified)	Pf growth 48h inconclusive, CHX counter 37, Shiga toxin inh 29
CCN(CC)S(=O)(=O)c1csc(C(=O)OCC(=O)c2ccccc2)c1	CHX counter 33, Pf growth 96h inconclusive, Shiga toxin inh 41
Cc1ccc(C(=O)COC(=O)c2ccc3c(c2)C(=O)N(c2cccc4ncccc24)C3=O)cc1C	none
Cc1ccccc1CNCCCSc1ncccn1	none
COc1ccccc1OCC(=O)N(Cc1nc(-c2ccc(Cl)cc2)no1)C(C)C	Pf growth 96h 4.15µM (no result: Pf growth 48h)
CCOC(=O)c1c(-c2ccc3ccccc3c2)csc1NC(=O)CCCC(=O)O	none (no result: CHX counter, NS1 function inh, Shiga toxin inh)
O=C(Nc1ccccc1C(F)(F)F)C1(S(=O)(=O)c2ccc(Cl)cc2)CC1	none (no result: Pf growth 48h, CHX counter, NS1 function inh, Pf growth 96h, Shiga toxin inh)
COc1ccccc1Oc1ncnc2c1oc1ccccc12	CHX counter 21
C=CCN1C(=O)C2C(C(=O)NC3CCCC3)C3(C)C=CC2(O3)C1C(=O)NC1CCCC1 (stereo unspecified)	none
CCOC(=O)c1ccc(NC(=O)c2ccc(NS(C)(=O)=O)cc2)cc1	Pf growth 48h inconclusive
C/C(=N\NC(=O)c1ccc(Br)cc1)c1ccccc1	CHX counter 54.6, Shiga toxin inh 112.9
